From PubChem BioAssay (NCATS) come the findings set out here.

Results filed as inconclusive are left out. Values without a mark were called inactive. The source made the active and inactive calls. Calls follow the shape of the dose curve; as a rule, active = well fitted inhibition curve with a large enough effect; inconclusive = small, poorly fitted or top-dose-only effect; inactive = flat fitted curve, though single readings scatter.
% is scaled to controls: 0 for no effect and ±100 for the full control effect; potency is read from the fitted curve at half-maximal effect.

The target of this test is Calcium and integrin-binding protein 1 (Homo sapiens) (UniProt Q99828). The experiment in a line: Primary qHTS for Identification of Calcium Integrin Binding Protein 1 (CIB1) Competitor (AID 1508620).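 As to activity change, negative = inhibition: GST tagged CIB1 binding a fluorescein labelled alphaIIb integrin peptide tracer; top concentration of the series differs between compounds.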 To be noted: CIB1-GST / FITC-alphaIIb peptide fluorescence polarization; series mostly up to 57.7 µM; activity change, negative = inhibition: at the top concentration. The source says: Assay Provider: Ulhas P. Naik, PhD Sidney Kimmel Medical College Thomas Jefferson University, Philadelphia, PA Primary function of platelets is to maintain hemostasis. At the site of vascular injury, platelets adhere to adhesive proteins such as collagen and von Willebrand factor. Adherent platelets are activated and generate soluble platelet agonists such as thrombin, ADP and thromboxane A2. Following exposure of circulating platelets to these agonists, results in platelet shape change, granule secretion and activation of platelet integrin alphaIIb-beta3. Ligand binding to activated integrin alphaIIb-beta3 triggers outside-in signaling, leading to platelet aggregation, stabilization of platelet plug, and clot retraction. Upon atherosclerotic plaque rupture also causes platelet plug formation, which underlies a number of cardiovascular diseases such as myocardial infraction and stroke. A number of anti-platelet drugs such as aspirin, clopidogrel, prasugrel, vorapaxar, and eptifibatide are currently available to prevent the thrombotic complications. However, these anti-platelet agents have several limitations including inherent variability in individual responses, developing resistance, and serious bleeding side effects. For these reasons they are not suitable for long-term protection. Based on the experiences with current anti-platelet drugs, it appears that the most useful therapeutic approach is to intersect the secondary responses such as integrin outside-in signaling or recruitment of platelets by TxA2 and secreted ADP. Compounds, which can largely preserve the primary hemostatic function of platelets but inhibit secondary response will be most desired therapeutic agents for treatment of cardiovascular disease. CIB1 is a calcium integrin binding protein, which specifically interact with the alphaIIb subunit of integrin alphaIIb-beta3. Binding of CIB1 to alphaIIb regulates the outside-in signaling in platelets, which is needed for thrombus stabilization and thrombus growth. […] Therefore, we propose that discovery of a small molecule that can prevent the association of CIB1 and alphaIIb-beta3 will be a potential anti-platelet agent that can block the thrombus formation without undue effect on hemostasis. Reference: [1] Naik MU, Nigam A, Manrai P, et al. CIB1 deficiency results in impaired thrombosis: the potential role of CIB1 in outside-in signaling through integrin alpha IIb beta 3. J Thromb Haemost.
Chain of Calcium and integrin-binding protein 1 (Homo sapiens) (Q99828 whole entry, looked up): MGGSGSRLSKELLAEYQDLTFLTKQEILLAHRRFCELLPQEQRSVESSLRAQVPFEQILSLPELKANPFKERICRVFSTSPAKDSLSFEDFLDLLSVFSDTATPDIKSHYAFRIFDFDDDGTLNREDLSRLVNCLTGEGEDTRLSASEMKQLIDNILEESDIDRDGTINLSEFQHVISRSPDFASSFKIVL
PROTOCOL TABLES SEQUENCE No. (1, 2, 3, etc.); […] (e.g., Cells, Incubation, Reagent, etc.); VALUE and DESCRIPTION. 1; Reagent; 3 uL; Protein or buffer (4/3x) 2; Compound; 46 nL; Control inhibitor / compound library 3; Time; 15 min; Room temperature incubation 4; Reagent; 1 uL; Fluorescent labeled peptide (4x) 5; Time; 1000 rpm; Centrifuge 6; Time; 15 min; Room temperature incubation 7; Detection; Ex 480/ Em 540; ViewLux Fluorescence Read NOTES (numbers refer to sequence above) 1; Protein Mixture: C1B1-GST (final concentrations of 1 uM). […] 3; Room temperature incubation. 4; Fluorescent Labeled Peptide: FITC-aIIb (final concentration of 100 nM). Sequence of alphaIIb peptide: Acetyl-[…]-FITC (purity is 95.83%). 5; Centrifuge 1000 rpm (164 g) for 15 seconds. 6; Room temperature incubation. 7; ViewLux Fluorescent Polization Read: excitation = 480(20) / emission = 540(25) S and P; FITC Dichroic mirror.
Background: qHTS replaces the single test concentration by a dilution series.
Turning to `COc1nc(C)cnc1NS(=O)(=O)c1cccnc1-c1ccc(-c2nnco2)cc1`, the Potency result was “inactive”. As for `CN[C@H]1[C@@H](O[C@@H]2[C@H](O[C@@H]3[C@@H](O)[C@@H](O)[C@@H](N=C(N)N)[C@@H](O)[C@@H]3N=C(N)N)O[C@H](C)[C@@]2(O)C=O)O[C@@H](CO)[C@@H](O)[C@H]1O`, the activity change, negative = inhibition is -2.24% [at 12.4 µM]. With `O=C1C(CCC(O)c2ccc(F)cc2)C(c2ccc(O)cc2)N1c1ccc(F)cc1` (stereo not given), the “activity change, negative = inhibition” value was -6.43%. Take `CC(C)CNc1ccnc(NCc2csc(-c3ccccc3)n2)n1`: the Potency result was “inactive”. Take `CON(C)C(=O)N1N=C(c2cc(F)ccc2F)S[C@]1(CCCN)c1ccccc1`: the “activity change, negative = inhibition” value is 2.27%. `c1cc(OCCN2CCCCC2)cc(-c2n[nH]c3ccc(-c4ncn[nH]4)cc23)c1`: the Potency result was “inactive”.

Turning to `COC(=O)N1CCN(Cc2cccc(NC(=O)Nc3ccc(C)nc3)c2F)CC1`, the Potency entry is “inactive”.

As to `CC[C@H](NC(=O)[C@H](C)NC)C(=O)N1C[C@@H](O)C[C@H]1Cc1c(-c2[nH]c3cc(F)ccc3c2C[C@H]2C[C@H](O)CN2C(=O)[C@H](CC)NC(=O)[C@H](C)NC)[nH]c2cc(F)ccc12`, the “activity change, negative = inhibition” value is -1.39%. On the same count and under the same terms, next, `CCNC(=O)[C@H]1O[C@@H](n2cnc3c(N)nc(NCCc4ccc(CCC(=O)O)cc4)nc32)[C@H](O)[C@H]1O`: -3.91%; `O=C(NCCCCN1CCOCC1)c1cc2ccccc2o1`: -0.0744%; `CCOC(=O)[C@H]1O[C@H]1C(=O)N[C@@H](CC(C)C)C(=O)NCCC(C)C`: -1.74%. With `Fc1ccc(C(c2ccc(F)cc2)N2CCN(CC=Cc3ccccc3)CC2)cc1`, the Potency is 19.2 µM (active). Take `CC1CNc2c(cccc2S(=O)(=O)N[C@@H](CCCN=C(N)N)C(=O)N2CC[C@@H](C)C[C@@H]2C(=O)O)C1` (stereo not given in full): the “activity change, negative = inhibition” value was -3.18%.

Take `CCCCCCCCCCCCCCCC(=O)O[C@H]1[C@@H](O)[C@@H](O)[C@@H]([C@H](NC(=O)[C@@H]2C[C@@H](CCC)CN2C)[C@H](C)Cl)O[C@@H]1SC`: the “activity change, negative = inhibition” value is 0.283%. Turning to `CCCCC(F)(F)[C@@]1(O)CC[C@H]2[C@H](CC(=O)[C@@H]2CCCCCCC(=O)O)O1`, the Potency entry was “inactive”. For `CC[C@@H]([C@H](C)O)n1ncn(-c2ccc(N3CCN(c4ccc(OCC5CO[C@@](Cn6cncn6)(c6ccc(F)cc6F)C5)cc4)CC3)cc2)c1=O` (stereo not given in full), the “activity change, negative = inhibition” value was -0.202%. On to `O=C(NC[C@H](O)CO)c1ccncc1Nc1ccc(I)cc1F`, for which the “activity change, negative = inhibition” value was 4.15%. As for `CN(C)N=Nc1nc[nH]c1C(N)=O`, the “activity change, negative = inhibition” value is 3.43%. In the case of `CO[C@H]1/C=C\O[C@@]2(C)Oc3c(C)c(O)c4c(O)c(c(C=NN5CCN(C6CCCC6)CC5)c(O)c4c3C2=O)NC(=O)C(C)=CC=C[C@H](C)[C@H](O)[C@@H](C)[C@@H](O)[C@@H](C)[C@H](OC(C)=O)[C@H]1C`, the “activity change, negative = inhibition” value was -9.32%. In the case of `COC(=O)[C@H](c1ccccc1Cl)N1CCc2sccc2C1`, the “activity change, negative = inhibition” value is 0.901%.

In the case of `O=C(Nc1cccc(Cl)c1)Nc1ncc(CCNc2ncnc3ccsc23)s1`, the “activity change, negative = inhibition” value is -2%. The same measure, in the same setting: next, `NCC1CCC(C(=O)O)CC1` (stereo not given): -2.09%.

Regarding `CCN1C[C@H](C)n2c(c(O)c3c(=O)n(Cc4ccc(F)c(Cl)c4)nc(C(=O)NC)c32)C1=O`, the Potency result was “inactive”.

Take `CCCCC[C@H](O)C=C[C@H]1[C@H](O)CC(=O)[C@H]1CCCCCCC(=O)O`: the “activity change, negative = inhibition” value was -8.85%. With `CCNC(=O)Nc1ccc(Oc2ncnc(N)c2C=NOC)cc1Cl`, the “activity change, negative = inhibition” value is -1.25%. Turning to `C[C@@H]1[C@H](C)CC[C@]2(C(=O)O)CC[C@]3(C)C(=CC[C@@H]4[C@@]5(C)CC[C@H](O)C(C)(C)[C@H]5CC[C@]43C)[C@@H]12`, the “activity change, negative = inhibition” value was 3.02% [at 114 µM]. `CCCCc1ccc(NS(=O)(=O)c2ccc(C)c(C(=O)N3CCN(c4cccc(C)c4C)CC3)c2)cc1`: the “activity change, negative = inhibition” value was -8.22%. As for `CN(C)CCCNC(=O)c1ccc(-c2cc(O)c3ncccc3c2)cc1`, the Potency entry is “inactive”.

Regarding `CC(=O)N1CCN(c2ccc(OCc3nn(C)c(C)c3-c3cccc4c(CCCOc5cc(C)c(Cl)c(C)c5)c(C(=O)O)n(Cc5cccnc5)c34)cc2)CC1`, the “activity change, negative = inhibition” value is -7.58%.

Consider `OC[C@H]1O[C@@H](Oc2ccc(O)cc2)[C@H](O)[C@@H](O)[C@H]1O`, for which the “activity change, negative = inhibition” value is -1.57%.

As for `O=C(CC12CC3CC(CC(C3)C1)C2)Nc1cccc2nc(NCCNCCO)ccc12`, the Potency entry is “inactive”. For the compound `Cc1cc2c(cc1C1(c3ccc(C(=O)O)cn3)CC1)C(C)(C)CCC2(C)C`, the Potency entry is “inactive”.

`N#Cc1c(N(CC(=O)O)CC(=O)O)sc(C(=O)O)c1CC(=O)O`: the “activity change, negative = inhibition” value is 1.72%. The same measure, in the same setting: under `Cc1nn(Cc2ccccc2Cl)c(C)c1CN(C)CC(O)COc1ccc(Cl)cc1` (stereo not given) stands -1.22%. With `Cn1cnc(-c2cc3nccc(Oc4ccc(NC(=S)NC(=O)Cc5ccccc5)cc4F)c3s2)c1`, the Potency entry was “inactive”. For the compound `COC(=O)Nc1ccc(-c2nc(N3CCOCC3)c3cnn(C4CCN(C(=O)OC)CC4)c3n2)cc1`, the “activity change, negative = inhibition” value was -1.85%. Regarding `C[C@@]1(C(=O)Nc2ccc(F)nc2)CCCN1c1nc(Nc2cc(C3CC3)[nH]n2)c2cccn2n1`, the Potency entry is “inactive”. As to `Cc1ccc(C(=O)N(CCCN)[C@@H](c2oc3cc(Cl)ccc3c(=O)c2Cc2ccccc2)C(C)C)cc1`, the “activity change, negative = inhibition” value was -4.77%. The same measure, in the same setting: under `NC(=O)c1ncn([C@@H]2O[C@H](CO)[C@@H](O)[C@@H]2O)n1` stands -1.86%; under `Cc1ccc(NC(=O)Nc2cc(C(F)(F)F)ccc2F)cc1Nc1ccc2c(c1)NC(=O)C2=Cc1ccc[nH]1`, 12.6%.
